Among the data in PubChem BioAssay (NCI) are growth values, retold here.

Structures are written as SMILES. About 83,000 compounds went through this panel and 20% of them were active in at least one assay; those are over-represented in the sample as a whole.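 Compound tested at a single concentration for 48 hours in 96-well plates; a percent growth value below 10 was scored as active.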 Unmarked numbers belong to inactive results. Calls of active or inactive are those of the source.

Some test systems named below: DU-145 prostate; K-562 leukemia; MALME-3M melanoma; MDA-MB-231 breast; RXF 393 renal; SF-268 CNS; SF-295 CNS; SF-539 CNS; UACC-257 melanoma; M14 melanoma.
Holding throughout (test): NCI-60 one-dose screen, 48 h (100 = growth as untreated, 0 = no growth, -100 = all killed)
What all share (conditions): 10 µM

Take `CCCn1c(=O)c2c(nc(-c3cccc(OCCCCl)c3)n2C)n(CCC)c1=O`: the growth in the assay on DU-145 prostate is 61.3%; in the assay with K-562 leukemia, 92.6%; with MALME-3M melanoma, 62.2%; in the assay on MDA-MB-231 breast it was 36.2%; with RXF 393 renal it was 37%; in the assay with SF-268 CNS, 59.9%. The growth is 15.3% in the assay with SF-295 CNS, 63% in the assay on SF-539 CNS, 82.1% in the assay with UACC-257 melanoma and 68.6% in the assay with M14 melanoma.

In the case of `COc1ccc2oc(=O)cc(C3c4ccc([nH]4)C(c4cc(=O)oc5ccc(OC)cc45)c4ccc([nH]4)C(c4cc(=O)oc5ccc(OC)cc45)c4ccc([nH]4)C(c4cc(=O)oc5ccc(OC)cc45)c4ccc3[nH]4)c2c1` (stereo not given), the growth with DU-145 prostate is -19.3% (active); in the assay with K-562 leukemia, -20.5% (active); with MALME-3M melanoma, 2.83% (active); in the assay on MDA-MB-231 breast, -16.5% (active); in the assay with RXF 393 renal, -77.3% (active); in the assay on SF-268 CNS, 20.4%. Also, the growth is 9.08% (active) with SF-295 CNS, -26.9% (active) in the assay on SF-539 CNS, 33.7% with UACC-257 melanoma and 3.08% (active) with M14 melanoma.

Regarding `O=[N+]([O-])c1ccc(-c2nc(Cl)c3c(n2)CCCC3)o1`, the growth is 31.4% in the assay with DU-145 prostate; 73.2% in the assay with K-562 leukemia; 41.4% in the assay with MALME-3M melanoma; 109% with MDA-MB-231 breast; 93.8% in the assay on RXF 393 renal; 88.5% with SF-268 CNS. Also, the growth is 115% in the assay on SF-295 CNS, 94.6% in the assay on SF-539 CNS, 82.5% in the assay on UACC-257 melanoma and 71.3% with M14 melanoma.

Regarding `COc1ccc(NC(=O)c2sc3nc4c(cc3c2N)C(O)CCC4)cc1` (stereo not given), the growth was 93.3% in the assay with DU-145 prostate; 80.6% in the assay on K-562 leukemia; 122% in the assay on MALME-3M melanoma; 116% in the assay with MDA-MB-231 breast; 102% in the assay on RXF 393 renal; 99.7% with SF-268 CNS. Moreover, the growth is 82.4% in the assay with SF-295 CNS, 111% in the assay on SF-539 CNS, 97.4% with UACC-257 melanoma and 101% in the assay with M14 melanoma.

`CCCCn1c(=O)[nH]c2c(c1=O)C(c1ccc(Cl)cc1)c1c([nH]c(=O)n(CCCC)c1=O)N2`: the growth in the assay with DU-145 prostate was 105%; in the assay with K-562 leukemia, 105%; with MALME-3M melanoma, 89.8%; in the assay on MDA-MB-231 breast it was 106%; with RXF 393 renal it was 109%; in the assay on SF-268 CNS it was 99%. In addition, the growth in the assay on SF-295 CNS is 89.8%; in the assay with SF-539 CNS, 101%; with UACC-257 melanoma it was 96.8%; in the assay with M14 melanoma, 96.6%.

With `CC(C)OP(=O)(O)c1ncc(-c2ccc(C(F)(F)F)cc2)c(NC2CCCCCC2)n1`, the growth in the assay on DU-145 prostate was 90.1%; with K-562 leukemia, 36.3%; in the assay on MALME-3M melanoma, 5.39% (active); in the assay with MDA-MB-231 breast, 89.9%; with RXF 393 renal it was 90.1%; in the assay with SF-268 CNS it was 75.6%. In addition, the growth in the assay with SF-295 CNS is 11.5%; with SF-539 CNS it was 92.4%; in the assay with UACC-257 melanoma, 28.6%; with M14 melanoma, 53.7%.

Regarding `COc1ccc(-c2nc3sc(-c4ccccc4)c(-c4ccccc4)n3c2/C=C/c2ccc(F)cc2)cc1`, the growth with DU-145 prostate is 103%; in the assay with K-562 leukemia it was 107%; with MALME-3M melanoma it was 96.6%; in the assay on MDA-MB-231 breast, 86.7%; with RXF 393 renal, 89.4%; in the assay with SF-268 CNS it was 97.8%. In addition, the growth is 97% in the assay on SF-295 CNS, 92.1% in the assay on SF-539 CNS, 99% in the assay on UACC-257 melanoma and 83.1% in the assay with M14 melanoma.

With `O=C1/C(=C/c2ccc(O)cc2)Cc2ccc(Cl)cc21`, the growth with DU-145 prostate is 111%; in the assay on K-562 leukemia it was 81.8%; in the assay with MALME-3M melanoma, 106%; in the assay with MDA-MB-231 breast it was 61.5%; with RXF 393 renal, 59.7%; with SF-268 CNS it was 95.9%. Further, the growth in the assay on SF-295 CNS is 92.3%; with SF-539 CNS, 82.6%; with UACC-257 melanoma it was 86%; with M14 melanoma, 82.5%.

On to `O/N=C1\CCC2CCCCC2C1` (stereo not given), for which the growth in the assay on DU-145 prostate is 113%; with K-562 leukemia, 106%; with MALME-3M melanoma it was 98.2%; in the assay with MDA-MB-231 breast, 114%; in the assay with RXF 393 renal it was 104%; in the assay on SF-268 CNS, 103%. For the same compound, the growth was 93.6% with SF-295 CNS, 88.8% in the assay on SF-539 CNS, 107% in the assay on UACC-257 melanoma and 102% in the assay with M14 melanoma.

Regarding `C=CCN1C(=O)/C(=C\c2ccc3c(c2)CCC3)SC1=S`, the growth in the assay with DU-145 prostate is 106%; in the assay on K-562 leukemia, 103%; with MALME-3M melanoma, 93.7%; in the assay with MDA-MB-231 breast, 98.8%; in the assay with RXF 393 renal, 101%; in the assay with SF-268 CNS, 102%. For the same compound, the growth was 95.2% in the assay with SF-295 CNS, 95.5% with SF-539 CNS, 110% in the assay with UACC-257 melanoma and 101% with M14 melanoma.

Regarding `CCOC(=O)CSC(=S)SCC(=O)OCC`, the growth is 107% with DU-145 prostate; 95.6% in the assay on K-562 leukemia; 98% in the assay with MALME-3M melanoma; 118% with MDA-MB-231 breast; 109% in the assay on RXF 393 renal; 113% in the assay on SF-268 CNS. For the same compound, the growth was 103% in the assay on SF-295 CNS, 94.1% in the assay with SF-539 CNS, 82.8% with UACC-257 melanoma and 97.9% in the assay on M14 melanoma.

Regarding `COc1cccc2c1C(=O)c1c(O)c3c(c(O)c1C2=O)C[C@@](O)(C(=O)COC(=O)c1cccnc1)C[C@@H]3OC1CC(N)C(O)C(C)O1` (stereo not given in full), the growth is 7.78% (active) in the assay on DU-145 prostate; 1.5% (active) in the assay with K-562 leukemia; -66.7% (active) in the assay on MALME-3M melanoma; -18.6% (active) in the assay with MDA-MB-231 breast; -64.5% (active) in the assay with RXF 393 renal; -30% (active) in the assay with SF-268 CNS. Also, the growth with SF-295 CNS was -56.8% (active); in the assay with SF-539 CNS it was -36.4% (active); with UACC-257 melanoma, -54.7% (active); in the assay with M14 melanoma, -43.4% (active).

As for `O=C(OCc1ncc(-c2ccc(C(F)(F)F)cc2)c(NC2CCCCCC2)n1)c1c(F)c(F)c(F)c(F)c1F`, the growth in the assay on DU-145 prostate was 77.2%; in the assay on K-562 leukemia, 31.9%; in the assay on MALME-3M melanoma, -14.4% (active); in the assay on MDA-MB-231 breast, 81.4%; in the assay on RXF 393 renal it was 64.3%; with SF-268 CNS, 72.5%. For the same compound, the growth in the assay with SF-295 CNS was 24.5%; with SF-539 CNS, 96.3%; with UACC-257 melanoma, 34.9%; in the assay with M14 melanoma, 43.7%.
